Laboratory results reported in PubChem BioAssay (Tox21).
Records with an inconclusive call do not appear. Activity calls are given as the source filed them. Unless noted, calls follow the shape of the dose curve; as a rule, active = well fitted curve in the direction sought with a large enough effect in the repeat runs; inconclusive = weak or mixed curves; inactive = no such curve, though single readings can be large; an effect the other way counts as inactive or inconclusive.

Columns and labels:
[1] = qHTS assay to identify small molecule antagonists of the estrogen related receptor (ERR) signaling pathway from Tox21 library - cell viability counter screen (AID 1224834); also: nearly all actives have a fitted effect of over 30% in size
Procedure, shortened: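 Cytotoxicity of test substances is gauged in the same ERR cells used for the antagonist screen, after 17.5 h of compound treatment at 37 C, by CellTiter-Fluor fluorescence measured after 30 min.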

[2] = qHTS assay to identify small molecule agonists of the constitutive androstane receptor (CAR) signaling pathway - cell viability counter screen (AID 1224836); also: nearly all actives have a fitted effect of over 45% in size
Procedure, shortened: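 23 h treatment, 37 C, 5% CO2. Cell line: HepG2 stably expressing hCAR with a CYP2B6-2.2kb construct. Co-treatment: PK11195, 0.75 uM final. Read-out: CellTiter-Fluor fluorescence intensity.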

[3] = qHTS assay to identify small molecule antagonists of the constitutive androstane receptor (CAR) signaling pathway - cell viability counter screen (AID 1224837); also: nearly all actives have a fitted effect of over 45% in size
Procedure, shortened: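 Multiplexed cytotoxicity read-out for the CAR antagonist screen: double-stable HepG2-CYP2B6-hCAR cells co-treated with 50 nM CITCO (final) and compound over 15 concentrations, incubated 23 hr, then assessed by CellTiter-Fluor fluorescence.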

[4] = biological target: Nuclear receptor subfamily 1 group I member 3 (Homo sapiens) (UniProt Q14994); experiment: qHTS assay to identify small molecule antagonists of the constitutive androstane receptor (CAR) signaling pathway (AID 1224838); also: nearly all actives have a fitted effect of over 40% in size
Chain of Nuclear receptor subfamily 1 group I member 3 (Homo sapiens) (Q14994 whole entry, looked up): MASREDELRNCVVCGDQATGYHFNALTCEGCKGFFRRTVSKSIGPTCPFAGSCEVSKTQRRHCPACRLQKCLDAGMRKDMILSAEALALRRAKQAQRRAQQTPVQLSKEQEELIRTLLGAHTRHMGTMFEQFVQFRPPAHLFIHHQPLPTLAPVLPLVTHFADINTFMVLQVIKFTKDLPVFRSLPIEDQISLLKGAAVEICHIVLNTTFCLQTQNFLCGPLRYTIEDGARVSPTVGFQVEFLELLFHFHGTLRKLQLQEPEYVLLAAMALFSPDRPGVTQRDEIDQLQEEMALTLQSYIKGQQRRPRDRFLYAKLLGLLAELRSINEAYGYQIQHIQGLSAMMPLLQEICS
Procedure, shortened: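 Compounds were titrated across 15 concentrations onto HepG2 cells double-stably expressing hCAR and a CYP2B6-2.2kb reporter, together with 50 nM CITCO (final). After 24 h at 37 C, luciferase activity was measured by luminescence.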

[5] = biological target: Nuclear receptor subfamily 1 group I member 3 (Homo sapiens) (UniProt Q14994); experiment: qHTS assay to identify small molecule agonists of the constitutive androstane receptor (CAR) signaling pathway (AID 1224839);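 also: HepG2 cells stably carrying human CAR and a CYP2B6 luciferase reporter; nearly all actives have a fitted effect of over 15% in size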
Procedure, shortened: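 Compounds tested at 15 concentrations on HepG2 cells stably harbouring hCAR and CYP2B6-2.2kb reporter constructs, co-treated with PK11195 (0.75 uM final), 24 h at 37 C; luminescent reporter signal quantified.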

[6] = qHTS assay to identify small molecule antagonists of the estrogen related receptor signaling pathway with the pleiotropic PPARgamma coactivator (PGC) from Tox21 10K library - cell viability counter screen (AID 1224840; active = well fitted cell-killing curve with a large enough effect in the repeat runs, not every such curve was filed as active; also: nearly all actives have a fitted effect of over 40% in size)
Procedure, shortened: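 Step one, plate 2,000 PGC/ERR cells per well; step two, incubate 6 h at 37 C/5% CO2; step three, pin-transfer compounds; step four, incubate 17.5 h; step five, add CellTiter-Fluor and read fluorescence after 30 min.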

[7] = qHTS assay to identify small molecule antagonists of the estrogen related receptor signaling pathway with the pleiotropic PPARgamma coactivator (PGC) from Tox21 10K library (AID 1224841; call rule not given here; also: actives are mostly falling curves and most rising ones were filed inactive; nearly all actives have a fitted effect of over 50% in size)
Procedure, shortened: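 Antagonism in this quantitative HTS is taken from loss of luciferase signal in PGC/ERR cells. Cells (2,000/well) are treated with compounds in DMSO after a 6 h settling period and read by One-Glo luminescence after 18 h.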

[8] = qHTS assay to identify small molecule agonists of the estrogen related receptor signaling pathway with the pleiotropic PPARgamma coactivator (PGC) from Tox21 10K library (AID 1224842); also: nearly all actives have a fitted effect of over 15% in size
Procedure, shortened: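 PGC/ERR reporter cell line, 2,000 cells per well, incubated 6 h at 37 C before 23 nL compound in DMSO was added. After 18 h at 37 C, One-Glo luminescence read following 30 min at room temperature.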

[9] = biological target: Thyrotropin receptor (Homo sapiens) (UniProt P16473); experiment: qHTS assay to identify small molecule agonists of the thyroid stimulating hormone receptor (TSHR) signaling pathway (AID 1224843; calls by dose curve; also: nearly all actives have a fitted effect of over 45% in size)
Chain of Thyrotropin receptor (Homo sapiens) (P16473 whole entry, looked up): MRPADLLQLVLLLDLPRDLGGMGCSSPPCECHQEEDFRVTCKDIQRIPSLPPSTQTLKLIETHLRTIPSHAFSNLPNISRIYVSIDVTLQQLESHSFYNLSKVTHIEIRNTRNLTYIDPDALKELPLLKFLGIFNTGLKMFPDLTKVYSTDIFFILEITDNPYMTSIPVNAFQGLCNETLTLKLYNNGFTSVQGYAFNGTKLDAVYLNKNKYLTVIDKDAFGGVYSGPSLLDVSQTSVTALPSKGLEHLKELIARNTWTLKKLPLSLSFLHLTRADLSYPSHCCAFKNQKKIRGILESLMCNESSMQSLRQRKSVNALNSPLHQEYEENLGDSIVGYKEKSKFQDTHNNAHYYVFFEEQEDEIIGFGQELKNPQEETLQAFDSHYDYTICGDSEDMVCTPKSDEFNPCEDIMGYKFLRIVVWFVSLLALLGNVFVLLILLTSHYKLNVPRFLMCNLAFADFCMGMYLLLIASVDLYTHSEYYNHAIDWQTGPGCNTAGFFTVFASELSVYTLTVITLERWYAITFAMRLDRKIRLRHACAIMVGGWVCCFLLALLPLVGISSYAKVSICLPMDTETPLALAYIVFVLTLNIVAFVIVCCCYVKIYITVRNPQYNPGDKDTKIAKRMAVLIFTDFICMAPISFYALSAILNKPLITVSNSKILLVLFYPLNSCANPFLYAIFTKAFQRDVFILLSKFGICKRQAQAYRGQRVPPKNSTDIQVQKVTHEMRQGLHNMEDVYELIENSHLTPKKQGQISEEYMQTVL
Procedure, shortened: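 Steps: seed 800 TSHR-HEK293 cells per well; add test compound and hold 30 min at ambient temperature; dispense cAMP-d2 then anti-cAMP cryptate; incubate 1 h at ambient; measure fluorescence intensity.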

[10] = qHTS assay to identify small molecule agonists of the hypoxia (HIF-1) signaling pathway - cell viability counter screen (AID 1224844; calls by dose curve; also: nearly all actives have a fitted effect of over 50% in size)
Procedure, shortened: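 Tox21 10K compounds were added to HRE-bla ME-180 cells (0.5% dialyzed FBS) and incubated 17 hrs at 37C; ATP-based CellTiter-Glo luminescence then reported cell viability in the same wells.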

[11] = qHTS assay to identify small molecule agonists of H2AX (AID 1224845; active = well fitted activation curve with a large enough effect in the signal ratio in the repeat runs, not every such curve was filed as active; the % refers to the signal ratio)
Procedure, shortened: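 Wild-type CHO-K1 cells, plated overnight, exposed 3hr at 37C to 15 concentrations (0.76% DMSO final). Lysed, then HTRF anti-pH2AX (S139) cryptate and anti-H2AX-d2 antibodies, 24 hr room temperature; 665/620 nm emission read.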

[12] = qHTS assay to identify small molecule agonists of the hypoxia (HIF-1) signaling pathway (AID 1224846; active = well fitted activation curve with a large enough effect in the signal ratio in the repeat runs, not every such curve was filed as active; the % refers to the signal ratio)
Procedure, shortened: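 Steps: seed ME-180 HRE-bla cells (2,000/well, 0.5% dialyzed FBS); incubate 5 hrs at 37C; pin-transfer compounds or DMSO; incubate 17 hrs; add LiveBLAzer B/G substrate CCF4-AM; measure reporter activation by FRET.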

[13] = qHTS assay to identify small molecule agonists of H2AX - cell viability counter screen (AID 1224847; calls by dose curve; also: top concentration of the series differs between compounds; nearly all actives have a fitted effect of over 30% in size)
Procedure, shortened: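 Compounds tested at 15 concentrations were incubated 3 hr at 37C with wild-type CHO-K1 cells; cellular ATP-based luminescence (CellTiter-Glo) indicated viability.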

[14] = qHTS assay to identify small molecule antagonists of the estrogen related receptor (ERR) signaling pathway from Tox21 library (AID 1224848); also: nearly all actives have a fitted effect of over 50% in size
Procedure, shortened: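 Luminescent reporter read-out (ONE-Glo) from NTP's ERR cell line after 18 h treatment at 37 C with DMSO-dissolved Tox21 compounds; cells pre-plated 6 h beforehand at 2,000 per well.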

[15] = qHTS assay to identify small molecule agonists of the estrogen related receptor (ERR) signaling pathway from Tox21 library (AID 1224849; calls by dose curve; also: nearly all actives have a fitted effect of over 15% in size); conditions: ERR reporter cell line, ONE-Glo luciferase, 18 h; at 92.4 µM (top of the series) unless noted
Procedure, shortened: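 Agonist signal is luciferase luminescence from an ERR reporter cell line treated 18 h at 37 C with DMSO-dissolved compounds, read 30 min after ONE-Glo addition at room temperature.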

[16] = qHTS RealTime-Glo MT Cell Viability Assay in HepG2 cells - 24 hour (AID 1224867); also: nearly all actives have a fitted effect of over 50% in size
Procedure, shortened: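 Viability was tracked continuously by NanoLuc luminescence from prosubstrate reduced by living HepG2 cells, at successive time points over 40 h of compound exposure. Cells with reagent were preincubated 5 h at 37 °C before compound addition.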

[17] = qHTS RealTime-Glo MT Cell Viability Assay in HEK293 cells - 32 hour (AID 1224868)
Procedure, shortened: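 Viability tracked continuously by luminescence as live cells reduce a prosubstrate for NanoLuc; HEK293 cells preincubated 5 h, compound-treated at 37 C, and read at 0, 8, 16, 24, 32 and 40 h.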

[18] = A CellTox Green Cytotoxicity Assay to monitor cytotoxicity in HEK293 cells - 0 hour (AID 1224869); also: nearly all actives have a fitted effect of over 50% in size
Procedure, shortened: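 Cytotoxicity was tracked continuously in HEK293 cells by a DNA-binding dye excluded from viable cells. Compounds were transferred in DMSO 5 h after seeding; fluorescence was recorded at intervals up to 40 h.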

[19] = biological target: Luciferin 4-monooxygenase (Photinus pyralis) (UniProt P08659); experiment: qHTS assay to identify small molecule inhibitors of firefly luciferase (AID 1224835); also: nearly all actives have a fitted effect of over 25% in size
Chain of Luciferin 4-monooxygenase (Photinus pyralis) (P08659 whole entry, looked up): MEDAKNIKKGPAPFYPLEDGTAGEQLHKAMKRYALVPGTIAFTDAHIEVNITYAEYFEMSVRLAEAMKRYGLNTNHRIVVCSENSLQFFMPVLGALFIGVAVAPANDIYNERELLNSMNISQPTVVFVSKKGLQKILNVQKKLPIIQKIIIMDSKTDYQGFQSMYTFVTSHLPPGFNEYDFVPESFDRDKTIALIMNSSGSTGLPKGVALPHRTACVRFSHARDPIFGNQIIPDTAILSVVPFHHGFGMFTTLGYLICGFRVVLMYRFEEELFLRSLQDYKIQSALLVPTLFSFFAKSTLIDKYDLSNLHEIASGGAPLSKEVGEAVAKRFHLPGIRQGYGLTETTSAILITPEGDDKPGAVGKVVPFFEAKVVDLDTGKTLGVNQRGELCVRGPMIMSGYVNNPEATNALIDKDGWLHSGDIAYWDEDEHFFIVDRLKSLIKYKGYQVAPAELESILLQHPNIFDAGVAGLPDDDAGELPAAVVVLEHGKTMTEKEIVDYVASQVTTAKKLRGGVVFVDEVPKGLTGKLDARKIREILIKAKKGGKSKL
Procedure, shortened: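 Biochemical qHTS: compounds run as interplate titrations against purified firefly enzyme, with D-luciferin and ATP each at its KM concentration. Light output recorded by CCD imaging.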
% is scaled to controls: 0 for no effect and ±100 for the full control effect.

OP(O)c1ccccc1
inactive: Potency [1] | Potency [2] | Potency [3] | Potency [4] | Potency [5] | Potency [6] | Potency [7] | Potency [8] | Potency [9] | Potency [10] | outcome [11] | outcome [12] | Potency [13] | Potency [14] | activity change, positive = activation [15] 1.75% | Potency [16] | Potency [17] | outcome [18]

O=C(Cl)C(Cl)(Cl)Cl
inactive: Potency [1] | Potency [19] | Potency [3] | Potency [4] | Potency [5] | Potency [6] | Potency [9] | outcome [11] | outcome [12] | Potency [16] | Potency [17] | outcome [18]

ClCCCCCCCl
inactive: Potency [1] | Potency [2] | Potency [3] | Potency [4] | Potency [5] | Potency [6] | Potency [9] | Potency [10] | outcome [11] | outcome [12] | Potency [16] | Potency [17] | outcome [18]

Cc1ccc2c(c1)C1CN(C)CCC1N2 (centres undefined)
inactive: viability change, negative = cytotoxic [1] 8.02% [at 19 µM] | viability change, negative = cytotoxic [2] 3.2% [at 19 µM] | activity change, negative = cytotoxicity [3] 1.97% [at 19 µM] | activity, negative = inhibition [4] 51% [at 19 µM] | activation [5] 2.22% [at 19 µM] | viability change, negative = cytotoxic [6] 2.92% [at 19 µM] | activity, negative = inhibition [7] -1.31% [at 19 µM] | activation [8] -0.364% [at 19 µM] | activation [9] 15.7% [at 19 µM] | activity change, negative = cytotoxicity [10] -1.4% [at 15.8 µM] | activation (H2AX phosphorylation) [11] -0.451% [at 31.6 µM] | activation [12] 0.38% [at 15.8 µM] | activity change, negative = cytotoxicity [13] -2.09% [at 31.6 µM] | activity, negative = inhibition [14] 10.8% [at 19 µM] | activity change, positive = activation [15] 6.1% [at 19 µM] | activity change, negative = cytotoxicity [16] -2.75% [at 15.8 µM] | activity change, negative = cytotoxic [17] 0.479% [at 15.8 µM] | cytotoxicity [18] -0.0492% [at 15.8 µM]

S=C=S
inactive: Potency [1] | Potency [2] | Potency [3] | Potency [4] | Potency [5] | Potency [6] | Potency [7] | Potency [8] | Potency [9] | Potency [10] | outcome [11] | outcome [12] | Potency [14] | activity change, positive = activation [15] 2.11% | Potency [16] | Potency [17] | outcome [18]

CC(C)[C@]12CC(=O)[C@H](C)[C@H]1C2
inactive: Potency [1] | Potency [19] | Potency [3] | Potency [6] | Potency [9] | Potency [10] | outcome [11] | outcome [12] | Potency [16] | Potency [17] | outcome [18]

C=C1C[C@@H]2[C@H](CC[C@]3(C)C(=O)CC[C@@H]23)[C@@]2(C)C=CC(=O)C=C12
inactive: Potency [1] | Potency [19] | Potency [3] | Potency [4] | Potency [6] | Potency [7] | Potency [8] | Potency [9] | Potency [10] | outcome [11] | outcome [12] | Potency [13] | activity change, positive = activation [15] -24.3% [at 42.5 µM] | Potency [16] | Potency [17] | outcome [18]

CCN[C@@H](C)Cc1cccc(C(F)(F)F)c1
inactive: Potency [1] | Potency [2] | Potency [3] | Potency [4] | Potency [5] | Potency [6] | Potency [9] | Potency [10] | outcome [11] | outcome [12] | Potency [13] | Potency [16] | Potency [17] | outcome [18]
